# MCL1 BIM primary – MCL1-BIM-BH3 interaction inhibition (human) | Q07820 | GST-MCL1 / FITC-Bim-BH3 fluorescence polarization | inhibition, % at 10.9 µM | 320,000 compounds, 0.68% hits;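 active = inhibition above the mean inhibition of all tested compounds plus 3 SD, set per campaign, cut at about 40% in these data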;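 also: higher means more loss of mP so more displacement of Bim peptide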
# Mcl1-Noxa inh – disrupts binding of human Mcl-1 to Noxa peptide; Q07820; TR-FRET Mcl-1/Noxa peptide binding, 2 h; inhibition, % at 21.7 µM; 220,000 compounds, 1.5% hits; AID 1022;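 active = compounds that cut the protein-peptide binding signal by more than 50% relative to plate controls in a single-dose test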;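 also: His-tagged Mcl-1 with rhodamine Noxa BH3 peptide and terbium anti-His antibody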
# Mcl1-Bid inh – disrupts binding of human Mcl-1 to Bid peptide; 220,000 compounds, 0.97% hits; Q07820; inhibition, % at 21.7 µM; AID 1021; TR-FRET Mcl-1/Bid-Dy647 peptide binding, 1536-well;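 active = compounds that cut the binding signal by more than half at the single screening dose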;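 also: His-tagged Mcl-1 with europium anti-His antibody binding Bid BH3 peptide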
# GLD-1 TGE inh – GLD-1-TGE RNA interaction inhibition (C. elegans). purified GLD-1 + fluorescein TGE RNA, fluorescence polarization. inhibition, % at 5.96 µM. 320,000 compounds, 0.44% hits;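 active = percent inhibition above a per-plate cutoff, the plate mean of test compounds plus 3 SD, cut at about 30% in these data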
# Target sequence (Q17339 whole entry, looked up): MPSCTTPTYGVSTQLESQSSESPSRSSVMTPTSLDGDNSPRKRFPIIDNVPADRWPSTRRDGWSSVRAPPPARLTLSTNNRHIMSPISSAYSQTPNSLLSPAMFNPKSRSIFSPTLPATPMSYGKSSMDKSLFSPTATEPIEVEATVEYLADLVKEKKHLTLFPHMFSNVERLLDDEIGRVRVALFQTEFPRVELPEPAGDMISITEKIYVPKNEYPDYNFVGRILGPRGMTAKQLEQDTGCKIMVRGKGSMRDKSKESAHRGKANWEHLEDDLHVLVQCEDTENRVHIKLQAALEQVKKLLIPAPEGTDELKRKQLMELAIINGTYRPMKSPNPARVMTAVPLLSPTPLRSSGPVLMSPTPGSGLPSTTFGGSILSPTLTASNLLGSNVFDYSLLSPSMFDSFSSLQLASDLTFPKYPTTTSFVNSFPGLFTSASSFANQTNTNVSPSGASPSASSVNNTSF
# Bcl-xL primary – blocks human Bcl-xL binding to Bim BH3 peptide. Q07817. GST-Bcl-xL / FITC-Bim BH3 peptide fluorescence polarization. inhibition, % at 10.9 µM. AID 2129. 320,000 compounds, 0.7% hits;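 active = inhibition above the mean of all tested compounds plus 3 SD, cutoff set per campaign, cut at about 30% in these data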;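 also: inhibitors lower millipolarization by displacing the labeled peptide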
# Target sequence (Q07817 whole entry, looked up): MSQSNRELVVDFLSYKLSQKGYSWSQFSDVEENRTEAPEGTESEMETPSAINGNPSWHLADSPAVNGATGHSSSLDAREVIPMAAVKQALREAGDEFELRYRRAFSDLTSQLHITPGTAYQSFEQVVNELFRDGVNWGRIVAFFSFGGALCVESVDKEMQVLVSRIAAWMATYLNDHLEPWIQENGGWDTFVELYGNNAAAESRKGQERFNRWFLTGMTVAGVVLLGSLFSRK
# Bim-Mcl-1 – human Bim-Mcl-1 interaction inhibition. AID 1009. Bead-based flow cytometry, Bim peptide-Mcl-1 binding. inhibition, % at 10 µM. 190,000 compounds, 0.1% hits. Q07820; in the data active = inhibition above about 40%
# BCLXL inh confirm – counter-screen for MCL1 inhibitors: confirmation of human Bcl-xL inhibitors. shares compounds with MCL1 BIM primary. GST-Bcl-xL / FITC-Bim BH3 peptide FP binding. inhibition, % at 10.9 µM. 1,700 compounds, 54% hits. AID 2166;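 active = inhibition above a cutoff equal to the mean inhibition of all tested compounds plus 3 SD, cut at about 30% in these data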
# MCL1 inh confirm – MCL1-BIM-BH3 interaction inhibition, confirmation | shares compounds with MCL1 BIM primary | AID 2168 | 1,700 compounds, 61% hits | inhibition, % at 10.9 µM | GST-MCL1 / FITC-Bim-BH3 fluorescence polarization;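 active = inhibition above the average of all tested compounds plus 3 SD, cut at about 40% in these data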
# Numbers stand for hits; 0 = inactive; - = not tested or not shown; + = active, no number. This is a sample that favours compounds with a hit; in the whole collection about 2.3% have one here.
SMILES,MCL1 BIM primary,Mcl1-Noxa inh,Mcl1-Bid inh,GLD-1 TGE inh,Bcl-xL primary,Bim-Mcl-1,BCLXL inh confirm,MCL1 inh confirm
Cc1nc2c(C)cccn2c1C(=O)c1ccccc1,0,0,0,0,0,0,-,-
Cc1ccccc1-c1nnc(CN2CCN(C(=O)c3ccco3)CC2)o1,0,-,-,0,0,-,-,-
O=C(O)c1ccc(-n2cccc2/C=N\NC(=O)c2cc3cc(Br)ccc3o2)cc1,62,92,0,0,0,-,0,57
O=C(/C=C/c1ccc(Br)o1)OCc1nc2ccsc2c(=O)[nH]1,49,-,-,0,0,-,37,87
CCOC(=O)c1sc2nc3c(SCCC#N)cc(C(=O)c4cc(F)ccc4O)cn3c(=O)c2c1C,0,0,0,0,0,0,-,-
Cc1cc2ccccn2c1C(=O)c1ccccc1Br,0,-,-,0,0,-,-,-
CC(=O)N1CCc2c(sc(NC(=O)C3CCCN3S(=O)(=O)c3cccs3)c2C(N)=O)C1 (stereo unspecified),64,-,-,115,67,-,67,76
O=C(Cn1nnc(-c2ccccc2)n1)N/N=C/c1cccc([N+](=O)[O-])c1O,46,0,0,0,0,0,47,87
CC(=O)c1ccc2c(c1)N(CCCN1CCC(CCO)CC1)c1ccccc1S2,44,-,-,0,0,-,0,0
CS/C(Nc1cc(Cl)ccc1Cl)=C(/C#N)C(=O)c1ccco1,54,0,0,0,0,-,0,0
O=C(O)/C=C/C(=O)N1CCc2ccccc21,0,0,0,0,0,0,-,-
Cc1ccc(NC(=O)CC2SC3=NCCCN3C2=O)c(C)c1 (stereo unspecified),112,-,0,82,110,0,51,56
O=C(O)c1c2c(nc3ccccc13)/C(=C/c1ccc(O)cc1)CC2,54,55,0,0,36,0,34,54
O=C(O)c1cc(-c2ccco2)nn1-c1cccc(Cl)c1,82,69,0,0,31,0,0,0
CCN(CC)CCN1C(=O)c2cccc3cc(N)cc(c23)C1=O,158,0,0,72,124,-,128,166
O=S(=O)(c1ccccc1)N1CCC2(CC1)CO2,0,0,0,0,0,0,-,-
Cc1[nH]c2ccc(C(=O)NCCN3CCCCCC3)cc2c1C,0,-,-,0,0,-,-,-
O=C(NCc1cccnc1)c1ccc(Cl)c(S(=O)(=O)Nc2ccccc2C(=O)NCc2cccnc2)c1,0,0,0,0,0,0,-,-
Cc1cc(C(F)(F)F)nn1CC(=O)N(C)c1ccccc1,0,0,0,0,0,0,-,-
Cc1cc2c(cc1C)NC(c1c(C)n(C)n(-c3ccccc3)c1=O)C1=C(CC(C)(C)CC1=O)N2 (stereo unspecified),135,0,0,85,120,0,0,0
Cc1ccc(NC(=S)NNc2ccc([N+](=O)[O-])cc2S(=O)(=O)Nc2ccccc2C(=O)O)cc1C,40,87,0,0,0,0,0,0
O=C(N=Nc1c(O)[nH]c2ccccc12)c1cc(-c2cccs2)[nH]n1,43,0,0,0,0,-,0,0
COc1cc(/C=C(\C#N)C(=O)Nc2cccc3ncccc23)cc(OC)c1OC,0,0,0,0,0,0,-,-
CCCCN(C(=O)Cc1cccc(F)c1)c1c(N)n(CCC)c(=O)[nH]c1=O,0,0,0,0,0,0,-,-
COCCN=c1scc(-c2cccs2)n1/N=C/c1ccc(O)c(O)c1O,49,89,0,0,0,0,65,93
SMILES,MCL1 BIM primary,Mcl1-Noxa inh,Mcl1-Bid inh,GLD-1 TGE inh,Bcl-xL primary,Bim-Mcl-1,BCLXL inh confirm,MCL1 inh confirm
O=C(N=Nc1c(O)n(Cc2ccccc2)c2ccccc12)c1ccc(O)cc1,0,0,0,0,0,0,-,-
Cc1cc(C)cc(N(CC(=O)NC2CCCC2)C(=O)c2csnn2)c1,0,-,-,0,0,-,-,-
Cc1ccccc1C(=O)N1CCC(C(=O)Nc2cc(C(F)(F)F)ccc2N2CCCC2)CC1,0,-,-,0,0,-,-,-
CCCCOc1ccc(C2OC34CCCCC3C(C#N)(C#N)C2(C#N)C(=N)O4)cc1 (stereo unspecified),166,0,0,92,137,0,52,68
C=CCCC(=O)N1CCC(CCC(=O)NC2CC2)CC1,0,-,-,0,0,-,-,-
Cc1c2cc(O)c(=O)cc-2oc2cc(O)c(O)cc12,-,-,-,185,107,-,114,-
C=CCN1C=CC(=O)CC1,131,0,0,87,164,-,0,0
CNC(=O)NC(=S)NC(=O)c1ccc(OC)cc1,0,0,0,0,0,0,-,-
CC(=O)N/N=C/c1cc(C(C)C)cc(/C=N/NC(C)=O)c1O,100,0,0,143,93,0,92,101
CC(=O)[C@]1(O)Cc2c(O)c3c(c(O)c2[C@@H](O[C@H]2C[C@H](N)[C@H](O)[C@H](C)O2)C1)C(=O)c1ccccc1C3=O,+,-,-,+,+,-,+,+
COc1ccc(CCNC(=O)CCCCCN2C(=O)c3ccccc3C2=O)cc1OC,0,0,0,0,0,0,-,-
COC(=O)c1ccc(SC2CCCCC2)c([N+](=O)[O-])c1,0,0,0,0,0,0,-,-
CCOC(=O)c1sc(=S)n(C)c1C,0,0,0,0,0,0,-,-
CC1(C)Cc2c(c(-c3ccco3)[nH]c(=O)c2C#N)CS1,148,0,0,94,110,0,94,125
COc1ccc(CC(=O)N(Cc2ccccc2)c2ccc(C)cc2)cc1S(=O)(=O)N1CCOCC1,0,-,-,0,0,-,-,-
CCOC(=O)NC1(Nc2ccc(C)cc2)Oc2ccccc2O1,58,0,0,0,0,0,41,46
Cn1cnc2c1c(=O)n(Cc1cccc(F)c1)c(=O)n2C,0,-,-,0,0,-,-,-
CC(=O)c1c(C)oc2ccc(N(C(=O)C3CCCCC3)S(=O)(=O)c3cc([N+](=O)[O-])ccc3C)cc12,0,0,0,0,0,0,-,-
CC(NC(=O)CNC(=O)c1ccco1)c1ccc(S(N)(=O)=O)cc1 (stereo unspecified),0,-,-,0,0,-,-,-
Cc1ccc(N2C3=C(C(=O)CC(C)(C)C3)C(c3cn(C)nc3C)C3=C2CC(C)(C)CC3=O)cc1,104,-,-,88,93,-,116,158
CSCCC(NS(=O)(=O)c1ccc(Br)cc1)C(=O)OCC(=O)NC1CC1 (stereo unspecified),0,0,0,0,0,0,-,-
O=C(COC(=O)/C=C/c1ccc(Br)o1)Nc1ccc2[nH]c(=O)[nH]c2c1,68,-,-,0,0,-,0,63
Cc1ccc(C(=O)O)cc1-c1ccc(/C=C2/NC(=O)N(c3ccccc3)C2=O)o1,52,70,0,0,0,0,36,63
Cc1ccc(-n2[nH]c(C)c(C=Nc3ccc4[nH]c(=O)[nH]c4c3)c2=O)cc1C,117,0,0,0,60,0,103,130
Cc1ccc(S(=O)(=O)N2CCOCCOCCOCCOCCOCC2)cc1,0,-,-,0,0,-,-,-
CCOC(=O)C1=C(C)NC(=S)N(C(C)=O)C1c1ccccc1 (stereo unspecified),0,0,0,0,0,0,-,-

# High-throughput results from PubChem BioAssay.
